Source: PubChem BioAssay (NCI)
This is part of a sample that, as a whole, favours compounds with a hit. Of some 83,000 tested, about 20% had one in any assay.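 Method: cells in 96-well plates; compound added at one concentration; 48 h incubation; percent growth measured; values under 10 scored active.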 Values without a mark were called inactive. Active and inactive are the calls of the source.

What follows are molecules tested on HL-60(TB) leukemia (assay: NCI-60 one-dose screen, 48 h (100 = growth as untreated, 0 = no growth, -100 = all killed)). Details: 10 µM unless noted.

Structure (SMILES) | growth
Cc1ccc2c(n1)C(=O)C(Cl)=C(Nc1ccccc1C(=O)OC(C)(C)C)C2=O | -32.7% (active)
CCN(CC)S(=O)(=O)c1ccc(-c2nc(C(Cl)Cl)nc3cc(C)nn23)cc1 | -9.17% (active)
CN(C)S(=O)(=O)c1oc(-c2ccccc2)nc1C#N | 13.8%
O=c1c2ccccc2nc(COc2ccccc2)n1/N=C/C=C/c1ccccc1 | 107%
O=S(=O)(NCCCNc1nccc(-c2[nH]c(-c3ccccc3)nc2-c2ccc(F)c(O)c2)n1)c1ccc(C(F)(F)F)cc1 | -3% (active)
Cc1ccc2c(c1)Oc1nc(N)c(C#N)c(N)c1C2Sc1ccc(F)cc1 (stereo not given) | -51.7% (active)
COc1cccc(-c2nn(-c3ccccc3)cc2-c2ccnc(N3CCN(C(=O)c4ccccc4)CC3)c2)c1 | 34.8%
COc1ccc(/C=C/C(=O)c2nnn(-c3ccc(C(=O)O)cc3)c2C)cc1OC | 83.2%
Cc1cc(S(=O)(=O)N(C)C)cc(NCC(=O)NC(=O)NCC(C)C)c1C | 128%
CCCCSC1=C(Cl)CN(c2ccc(Cl)cc2)C1=O | 85.4%
CNC(=O)c1c(NC(=O)c2ccc(F)cc2F)sc2c1CCC(=O)C2 | -12.6% (active)
N#Cc1c(-c2ccc(F)cc2)cc(-c2c[nH]c3ccccc23)nc1-c1c[nH]c2ccccc12 | 98.9%
CC(=O)c1c([Si](C)(C)C)c2cc(C#N)ccn2c1C(=O)c1ccc(Br)cc1 | 97.8%
CC(C)(C)Nc1nc2c(OCCc3ccccc3)cccn2c1-c1ccc([N+](=O)[O-])cc1 | 47.4%
NS(=O)(=O)c1ccc(Nc2cc(-c3ccccc3)nc(SCC(=O)c3ccccc3)n2)cc1 | 106%
NS(=O)(=O)c1ccc(Nc2nc(N/N=C/c3ccccn3)nc(Nc3ccccc3)n2)cc1 | 2.68% (active)
COc1ccc2[nH]cc(/C=N/Nc3nc4ccccc4s3)c2c1 | 39.1%
CC(=O)c1ccc(Nc2nc(SCC(C)C)nc(-c3ccccc3)c2C#N)cc1 | 101%

Structure (SMILES) | growth
COc1ccc([C@@H]2C(=O)N(c3cc(OC)c(OC)c(OC)c3)[C@H]2c2ccc(OC)c(O)c2)cc1 | 2.64% (active)
O=C(Nc1ccc(N=Cc2c(O)[nH]c3ccccc23)cc1)Nc1ccc(S(=O)(=O)Nc2ncccn2)cc1 | 117%
O=C(c1ccc(Cl)cc1)C1[C@H](c2ccc(Cl)cc2)[C@@H](c2ccccc2)NC12C(=O)Nc1ccc(Br)cc12 (stereo not given in full) | 22.3%
CN(C)CCNc1ccc2ncc(C#Cc3cncc(C(=O)Nc4ccc(CN5CCN(C)CC5)c(C(F)(F)F)c4)c3)n2n1 | -32.1% (active)
O=C(CCCCCCN1CC(=O)N2[C@@H](c3ccc(Cl)s3)c3[nH]c4ccccc4c3C[C@H]2C1=O)NO | 1.42% (active)
O=C(NNc1nc2cc(F)ccc2n2c(CN3CC4CNCC4C3)ccc12)c1cnccn1 (stereo not given) | 0.485% (active)
Cn1ccnc1C(=O)/C=C/c1ccc(NC(=O)Nc2ccc(Cl)cc2)cc1 | 44.2%
CC1=Cc2ccccc2OC12C=Cc1ccccc1O2 (stereo not given) | 106%
CS(=O)(=O)c1ccc(-c2nc3ccccn3c2/C=N/Nc2nc(-c3ccc(Br)cc3)cs2)cc1 | 107%
Nc1nc(N)c2c(n1)NC(c1ccc(F)cc1)CC(c1ccc(Nc3nc(NCCO)nc(Nc4ccc(Cl)cc4)n3)cc1)=N2 (stereo not given) | -11.4% (active)
O=C(CCCCCCN1CC(=O)N2[C@@H](C3CC3)c3[nH]c4ccccc4c3C[C@H]2C1=O)NO | 31.8%
CN(C)CCNC(=O)c1ccc(-c2nc3ccc4[nH]ncc4c3c3c2CCC3)cc1 | -18.8% (active)
O=C(CSc1nc2ccccc2c(=O)n1-c1ccccc1)Nc1cccc(C(=O)/C=C/c2ccccc2Cl)c1 | 108%
Cc1ccsc1[C@H]1c2[nH]c3ccccc3c2C[C@H]2C(=O)N(CCCCCCC(=O)NO)CC(=O)N12 | 104%
COc1ccc(Oc2ccc(/C=N/NC(=O)CSc3nc4ccccc4c(=O)n3-c3ccc(Cl)cc3)cc2)cc1 | 104%
COc1ccc(-c2csc(N/N=C/c3c(-c4ccc(S(C)(=O)=O)cc4)nc4ccccn34)n2)cc1 | 103%
Cc1cc(O)c(=O)cc2c1C[C@H]1CC(C)(C)/C=C/C[C@]3(C)Oc4cc(=O)c(O)cc(C)c4C[C@H]3C[C@H](O)[C@@]1(C)O2 | -31.8% (active)
